Measured values: ChEMBL document CHEMBL1201862, “PubChem BioAssay data set” (2004)
Screen size: about 310,000 compounds; about 11,000 (3.5%) were called active. Another 4% or so got no clear call; they are omitted. The rule behind the calls is not given here. The entries come from a sample that favours actives as a whole.

Each compound was assayed against T1, 4'-phosphopantetheinyl transferase ffp (Bacillus subtilis) (UniProt Q9F4F7) (assay: qHTS Assay for Inhibitors of Bacillus subtilis Sfp phosphopantetheinyl transferase (PPTase).).
T1 sequence (whole entry): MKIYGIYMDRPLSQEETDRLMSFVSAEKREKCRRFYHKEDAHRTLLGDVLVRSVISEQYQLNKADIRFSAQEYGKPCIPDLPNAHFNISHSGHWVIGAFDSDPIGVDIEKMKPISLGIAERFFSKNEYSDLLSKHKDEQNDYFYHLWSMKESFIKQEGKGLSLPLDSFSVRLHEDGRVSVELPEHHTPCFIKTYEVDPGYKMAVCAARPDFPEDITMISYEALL
Format: functional

Structure (SMILES) | Potency
Cl[Te]1(Cl)OCCO1 | 0.158 µM (active)
